AmpC detergent = blocks E. coli AmpC beta-lactamase in detergent assay; AmpC hydrolysis of nitrocefin, absorbance 480 nm, 0.01% Triton; Potency, µM (highest dose often 114 µM), inactives show at the highest dose activity change, negative = inhibition, actives largely listed as inhibitors; 370,000 compounds, 0.041% hits; AID 485294;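 note: 0% = no-compound wells and -100% = no-enzyme wells; nearly all actives have a fitted effect of over 25% in size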
Target sequence (P00811 whole entry, looked up): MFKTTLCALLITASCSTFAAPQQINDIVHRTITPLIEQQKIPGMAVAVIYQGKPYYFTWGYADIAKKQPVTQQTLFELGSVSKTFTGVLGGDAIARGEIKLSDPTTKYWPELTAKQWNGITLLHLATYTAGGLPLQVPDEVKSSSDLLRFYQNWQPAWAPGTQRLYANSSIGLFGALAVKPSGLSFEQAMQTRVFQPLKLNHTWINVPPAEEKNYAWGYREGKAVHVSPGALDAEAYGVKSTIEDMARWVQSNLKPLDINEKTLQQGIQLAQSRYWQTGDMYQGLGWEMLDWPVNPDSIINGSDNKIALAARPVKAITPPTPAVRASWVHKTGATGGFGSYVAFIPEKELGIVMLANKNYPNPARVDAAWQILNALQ
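AmpC (5.3 nM in the dispensed reagent) in 20 mM phosphate pH 7.0 with 0.01% (detergent screen) or 0.0001% Triton X-100 was preincubated with compounds for 15 min at room temperature. Nitrocefin was then added from an 800 uM solution, and hydrolysis was followed at 480 nm.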
Sm TGR inh = inhibitors of Schistosoma mansoni thioredoxin glutathione reductase; Q962Y6; purified TGR, DTNB reduction, TNB absorbance 405 nm; Potency, µM (titrated, usually from 114 µM), inactives show at the top dose activity change, negative = inhibition, hits mostly inhibitors; 360,000 compounds, 3% hits; note: nearly all actives have a fitted effect of over 60% in size
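First, TGR (20 nM dispensed) and NADPH were mixed with compound. Second, a 15 min room-temperature incubation followed. Third, further NADPH and then DTNB were added to start the reaction. Finally, TNB absorbance was monitored kinetically.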
AmpC inh no detg = inhibitors of E. coli AmpC beta-lactamase without detergent; P00811; Potency, µM (top dose mostly 57.1 µM), for inactives: top-dose activity change, negative = inhibition, hits mostly inhibitors; AmpC nitrocefin hydrolysis, absorbance 480 nm, 0.0001% Triton; AID 485341; 330,000 compounds, 0.52% hits;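 note: plate controls were no compound for no effect and no enzyme for full effect; nearly all actives have a fitted effect of over 20% in size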
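AmpC (5.3 nM in the dispensed reagent) in 20 mM phosphate pH 7.0 with 0.01% (detergent screen) or 0.0001% Triton X-100 was preincubated with compounds for 15 min at room temperature. Nitrocefin was then added from an 800 uM solution, and hydrolysis was followed at 480 nm.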
AMA1-RON2 inh = inhibitors of Plasmodium falciparum AMA1-RON2 interaction; 360,000 compounds, 0.2% hits; AlphaScreen AMA1-biotinylated RON2 peptide binding; Potency, µM (titrated, usually from 58.2 µM), without a hit: top-dose activity change, negative = inhibition, usual class: inhibitors;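 note: 0% = vehicle wells and -100% = peptide control; nearly all actives have a fitted effect of over 45% in size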
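AMA1 (3D7) with his tag at 25 nM final met compounds first, then biotinylated RON2 peptide at 25 nM; detection used donor plus acceptor beads, 10 µg/mL apiece, read by AlphaScreen after 30 min at room temperature.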
FMDV inh = foot and mouth disease virus antiviral activity; 410,000 compounds, 1.2% hits; Potency, µM (highest dose often 57.9 µM), for the others: top-dose activity change, negative = inhibition, most hits filed as inhibitors; FMDV antiviral cell-based qHTS; calls by dose curve; tested in HEK293T cells; note: read-out not given here; nearly all actives have a fitted effect of over 45% in size
Numbers without * were called inactive; u = inconclusive; x = not tested or not shown; [ ] = another dose, or the depositor's remark. Shown are actives, neighbours in structure and some others; about 4.1% of the full set was active somewhere. Unless noted, calls come from the whole dose curve; as a rule, active = well fitted curve in the direction sought with a large enough effect; inconclusive = small, poorly fitted or top-dose-only effect, or another doubt; inactive = no such curve, though single readings can be large; an effect the other way counts as inactive or inconclusive. Unless noted, % is set by controls: 0 for no effect and ±100 for the full control effect; potency is the fitted concentration of half-maximal effect.

SMILES	AmpC detergent	Sm TGR inh	AmpC inh no detg	AMA1-RON2 inh	FMDV inh
N#Cc1c(NC(NC(=O)c2ccco2)C(=O)c2ccccc2)sc2c1CCCC2 (centres undefined)	-1%	15%	-33%	-7%	x
COc1ccc2cc3cc(C(=O)NC4CC4)sc3nc2c1	2%	3%	-26%	-14%	16µM*
O=C(CCl)Nc1ccccc1C(=O)c1ccccc1	u	35µM*	-16%	4%	u
COc1cccc(NC(=O)c2cc(-c3ccco3)nc3ccccc23)c1	x	x	x	1%	-13%
CCCNC(=O)C1=CC(c2ccc3c(c2)OCO3)=NS(=O)(=O)N1C	3%	-3%	x	x	17%
CCOC(=O)[C@]12Cc3ccc4ccccc4c3[C@H]1N(Cc1ccccc1)C(=O)c1ccccc12	x	x	x	0%	22µM*
Fc1ccc(C(Nc2ccccn2)c2c[nH]c3ccccc23)cc1 (centres undefined)	0%	2.8µM*	-26%	-8%	-24%
Cc1ccccc1CN1CCc2nnc(C(C)NC(=O)c3cc(F)ccc3F)n2CC1 (centres undefined)	x	x	x	x	-8%
CC(NS(=O)(=O)OCC(Cl)(Cl)Cl)c1ccc(C(C)(C)C)cc1 (centres undefined)	-12%	0%	-37%	99%	22µM*
COc1ccc(NC2CC(=O)N(c3cc([N+](=O)[O-])ccc3C)C2=O)cc1 (centres undefined)	3%	40µM*	-33%	-16%	-10%
Cc1ccccc1NC(=O)Cc1nc(COC(=O)c2ccc(S(C)(=O)=O)c([N+](=O)[O-])c2)cs1	8%	2.8µM*	-27%	15%	u
CCn1c2ccccc2c2cc(NC(=O)COC(=O)c3ccc(NC(=O)CC#N)cc3)ccc21	0%	1%	32µM*	-21%	11%
CCN(c1cccc(C(F)(F)F)c1)S(=O)(=O)c1ccc2c(c1)CCN2C(=O)C1CC1	-4%	-16%	30%	-11%	14µM*
Cc1cccc(N2CCN(CCCNc3ncnc4onc(-c5ccc(Cl)cc5)c34)CC2C)c1 (centres undefined)	0%	7%	x	x	-25%
Cc1ccc(S(=O)(=O)NCCc2nnc3ccc(SCC(=O)Nc4ccc(OC(F)(F)F)cc4)nn23)cc1	18%	6%	x	x	-20%
COc1ccc2cc(-c3ccsc3)ncc2c1	-1%	40µM*	-16%	10%	38%
O=[N+]([O-])c1cccc(S(=O)(=O)c2ccc(N3CCCCC3)c([N+](=O)[O-])c2)c1	-5%	6%	-44%	-30%	u
CCOC(=O)c1[nH]c(C)c(/C(O)=C2\C(=O)C(=O)N(CCN3CCOCC3)C2c2ccco2)c1C (centres undefined)	-1%	x	-11%	8%	-7%
Cc1cc(Br)cc(C)c1OCC(=O)Nc1ccc(S(=O)(=O)Nc2ncccn2)cc1	17%	-13%	x	x	-14%
CCCN(C(=O)Cc1nc(-c2ccc(OC)cc2)no1)c1ccccc1C	1%	1%	x	x	-19%
Cc1c(C(=O)N(C)Cc2nccs2)sc2ncnc(NCC3CCCO3)c12 (centres undefined)	x	x	x	x	-19%
O=c1c2ccccc2sc2ccc(C#CC3(O)CCCCC3)cc12	x	x	x	3%	45µM*
CCN1C(=O)c2ccc(C(=O)Nc3cccc(C(=O)O)c3)cc2C1=O	-14%	0%	2%	5%	14µM*
Cc1cc(C)c(S(=O)(=O)ON2C(=O)c3ccccc3C2=O)cc1C	50µM*	0.89µM*	-36%	-6%	25µM*
CC(c1ccccc1)N1CCN(C(=O)CCl)CC1 (centres undefined)	-2%	45µM*	-14%	-2%	u
SMILES	AmpC detergent	Sm TGR inh	AmpC inh no detg	AMA1-RON2 inh	FMDV inh
CC(OC(=O)c1ccc(NC(=O)CC#N)cc1)C(=O)Nc1nc(-c2ccccc2)cs1 (centres undefined)	u	7%	-49%	-2%	u
Cc1c(Cl)ccc2sc(N3CCN(C(=O)CCS(=O)(=O)c4ccc(F)cc4)CC3)nc12	2%	0%	x	x	11µM*
Cc1ccc(C)c(NC(=O)CSc2ccc(-c3ccco3)nn2)c1	2%	13µM*	-17%	-15%	-16%
CC1CCc2c(sc(NC(=O)CCCOc3ccc(C(C)(C)C)cc3)c2C(N)=O)C1 (centres undefined)	15%	-19%	x	x	-9%
COc1ccccc1N1CCN(c2nc(CNC(=O)C3CC34CCCC4)nc3ccccc23)CC1 (centres undefined)	x	x	x	x	-7%
COc1ccc(S(=O)(=O)N2CCN(C3CCN(Cc4ccccc4)CC3)CC2)cc1	-1%	50µM*	9%	-4%	-25%
COc1cccc(-c2nc(-c3ccccc3)c(-c3ccccc3)[nH]2)c1OCC(=O)O	u	-23%	3%	-26%	-14%
Cc1ccc(NC(=O)CC2SC(=NC3CCCCC3)NC2=O)cc1 (centres undefined)	0%	50µM*	-2%	-5%	-11%
CN1CCN(C2=C(Cl)C(=O)c3ccccc3C2=O)CC1	x	x	x	-5%	32µM*
CCOC(=O)c1nnc(-c2ccccc2)nc1Sc1ccccc1Cl	u	-1%	-9%	-2%	25µM*
CC(C)c1ccc(Nc2n[nH]c(=S)s2)cc1	x	x	x	66%	9%
COc1ccc(CN2Cc3ccccc3OC(c3ccccc3OC)C2)cc1O (centres undefined)	x	x	x	x	-2%
COc1ccc(NC(=O)CN2C(=O)C(C)(C)c3cc(S(=O)(=O)N4CCCCC4)ccc32)cc1Cl	8%	4%	x	x	26%
CC(=O)c1ccc(S(=O)(=O)Nc2ccc(C(=O)NCC(c3cccs3)N3CCOCC3)cc2)cc1 (centres undefined)	u	14µM*	-15%	-8%	-14%
CN(C)c1ccc(CN(CC2CCCO2)C(=O)COc2ccc(Cl)cc2)cc1 (centres undefined)	12%	2%	x	x	0%
Cc1ccc(NC(=O)Cn2cc(S(=O)(=O)N3CCN(c4ccccc4F)CC3)c3ccccc3c2=O)cc1F	9%	-2%	x	x	-11%
O=C(NC(=S)Nc1ccccc1Br)C1CCCC1	4%	13µM*	-30%	45%	37%
CCN1C(=O)NC(=O)/C(=C\c2cn(CC(=O)O)c3ccccc23)C1=O	-3%	u	-12%	x	x
Cc1[nH]n(-c2ncc(-c3ccc(Cl)cc3)s2)c(=O)c1C(c1ccc(Cl)cc1)C(C#N)C#N (centres undefined)	-2%	u	40µM*	24%	u
CCN1CCN(C(=O)c2ccc3c(c2)N(Cc2cc(C)ccc2C)C(=O)c2ccccc2S3=O)CC1 (centres undefined)	1%	-11%	x	x	-21%
CCOc1ccc(N=C/C=C/c2ccccc2)c(O)c1	u	40µM*	-23%	3%	39%
COC(=O)[C@@H]1CCCN1Cc1ccc2c(c1)CN(Cc1ccc3c(c1)CCO3)CCO2	x	x	x	x	-7%
Cc1ccc(S(=O)(=O)NCC2CCC(C(=O)NCCc3ccccc3)CC2)cc1 (centres undefined)	23%	7%	x	x	12%
COc1ccccc1CN1CCC(CNC(=O)c2cnn(-c3ccc(Cl)cc3)c2C2CCN(C(=O)OC(C)(C)C)CC2)CC1	23%	6%	x	x	0%
O=[N+]([O-])c1cccnc1-n1cnc2ccccc21	-5%	-31%	-13%	1%	-5%
CCN(CC(=O)Nc1ccc(NC(C)=O)cc1)Cc1c(O)ccc2cc(Br)ccc12	-6%	0.79µM*	-55%	-5%	2%
CC(C)(C)C(=O)Nc1ccc(N=Nc2ccccc2)cc1	-2%	10%	-6%	-10%	18µM*
